Structures are written as SMILES. Among all 340,000 compounds or so, about 530 (0.16%) were called active. About 2% were inconclusive and are not listed. Rule as the data show it: active = activity change below about -80%; inconclusive = between about -30% and that limit; inactive = weaker than that. The sample as a whole holds a higher share of actives than the screen did.

The source of these data is PubChem BioAssay AID540267 (National Center for Advancing Translational Sciences (NCATS), 2011).
% is scaled to controls: 0 for no effect and ±100 for the full control effect.

The assay in a line: Small Molecules that selectively kill Giardia lamblia: qHTS.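 Also: parasites exposed to compound for two days anaerobically before the ATP read.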 To be noted: Giardia lamblia trophozoite viability; at 7.66 µM; active compounds read low. The method, boiled down:
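Trophozoite viability was measured as ATP-dependent luminescence, read 15-30 min after reagent addition. Before that, parasites at 100 cells/well were exposed to compounds for 48 h, anaerobically, at 37 deg C.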
For orientation: Quantitative high-throughput screening tests each substance at several concentrations.
For `CC1C/C(=N/NC(=O)c2cccs2)CC(C)(C)C1` (centres undefined), the activity change was 4.93% (inactive).

Regarding `CCOCN(C(=O)Cn1c(C(C)O)nc2ccccc21)c1c(C)cccc1CC` (centres undefined), the activity change is 8% (inactive).

As to `CC(=O)N1CCc2c(sc(NC(=O)CCS(=O)(=O)c3ccccc3)c2C#N)C1`, the activity change was -1.29% (inactive).

For `CN(CCC#N)c1ncnc2scc(-c3ccccc3)c12`, the activity change was -2.98% (inactive).

In the case of `COc1ccc2c(C)cc(SCC(=O)NCC3CCCO3)nc2c1` (centres undefined), the activity change is -1.83% (inactive).

For `O=C(O)C1CC=CC2CCN(C3CCCCC3)C(=O)C21` (centres undefined), the activity change is -16.4% (inactive).

On to `Cc1nnc(SC(C(=O)Nc2cc(Cl)cc(Cl)c2)c2ccccc2)[nH]c1=O` (centres undefined), for which the activity change is 24.1% (inactive).

On to `O=C(CCc1ccccc1)Nc1ncc([N+](=O)[O-])s1`, for which the activity change is -95.3% (active).

As to `COc1cc2nc(CN(C)Cc3ccc(F)cc3)[nH]c(=O)c2cc1OC`, the activity change is 1.83% (inactive).

`O=C(Nc1cc(S(=O)(=O)N2CCCCC2)ccc1Cl)C1COc2ccccc2O1` (centres undefined): the activity change was 9.58% (inactive).

Turning to `COc1ccc(C2/C=C\CN(C(=O)c3ccc(C)cc3)C(Cc3ccccc3)C(=O)N2Cc2ccc(F)cc2)cc1` (centres undefined), the activity change was 28.8% (inactive).

On to `CCCNC(=O)c1onc(CSc2ccc(F)cc2)c1C(=O)NC(C)C`, for which the activity change was 23.4% (inactive).

As to `CN(CC(=O)Nc1ccc(OC(F)(F)F)cc1)C(=O)C1CCC1`, the activity change is 29.9% (inactive).

Regarding `Cc1ccc(-c2nc3ccccn3c2Nc2ccc(F)cc2)o1`, the activity change is 13.3% (inactive).

As for `Cc1ccc(-c2nnc3ccc(SCC(N)=O)nn23)cc1`, the activity change was 5.27% (inactive).

Take `CCN(CC)C(=O)COc1coc(CN2CCN(Cc3ccccc3)CC2)cc1=O`: the activity change is -13.6% (inactive).

As for `COc1ccc(-c2ccc(C3C4C=CCCC4(C)C(=O)N3Cc3ccccc3)c(F)c2)cc1OC` (centres undefined), the activity change was 5.8% (inactive).

As for `COC(=O)N/N=C/c1ccc(-c2ccc(Cl)c(Cl)c2)o1`, the activity change was -7.13% (inactive).

`CCOC(=O)c1cc(OC(=O)c2ccccc2Cl)n(-c2ccccc2)n1`: the activity change was 20.6% (inactive).

In the case of `CC(C)C(C)NC(=O)COc1nc2ccccc2nc1N(C)C1CCCCC1` (centres undefined), the activity change is 0.279% (inactive).

In the case of `CC(Nc1nc(N2CCN(CCO)CC2)nc2ccccc12)c1ccccc1` (centres undefined), the activity change was -93.8% (active).

Consider `O=C(Nc1cccc2cccnc12)C(F)(F)F`, for which the activity change was 11.7% (inactive).

As for `NC(=O)c1ncn([C@@H]2O[C@H](CN=C3NS(=O)(=O)c4ccccc43)[C@@H](O)[C@H]2O)n1`, the activity change was -14.2% (inactive).

On to `Cc1n[nH]c(C)c1S(=O)(=O)N1CCCC(C(=O)NCC2COc3ccccc3O2)C1` (centres undefined), for which the activity change is 1.3% (inactive).

With `CC(C)C(=O)N1c2ccccc2NC2=C(C(=O)CCC2)C1c1ccc(N(C)C)cc1` (centres undefined), the activity change is 1.62% (inactive).

`COc1ccc(S(=O)(=O)N2CCOCC2)cc1NC(=O)Cc1c(F)cccc1Cl`: the activity change is 0.481% (inactive).

On to `CCN(CC)c1nc(C#N)nc(OC)n1`, for which the activity change is -9.05% (inactive).

For the molecule `Cc1nn(C(C)CC(=O)O)c(C)c1C` (centres undefined), the activity change is 7.78% (inactive).

`COC(=O)C(CC(C)C)NS(=O)(=O)c1cc(Br)ccc1Br` (centres undefined): the activity change is -10.7% (inactive).

Turning to `COC(=O)C1=C(C)N(C)C(=S)NC1c1ccccc1` (centres undefined), the activity change was -6.21% (inactive).

For the molecule `Cc1ccc(NC(=O)C(C)OC(=O)Cc2c[nH]c3ccccc23)cc1S(=O)(=O)N1CCOCC1` (centres undefined), the activity change is -9.72% (inactive).

In the case of `Oc1ccc(Cl)cc1C1C=C(c2ccc3c(c2)OCO3)NC(c2ccc(F)c(Br)c2)N1` (centres undefined), the activity change was -24.8% (inactive).

Consider `CCN(CC)CCCNC(=O)c1c(O)c2cc(F)cc3c2n(c1=O)C(C)CC3` (centres undefined), for which the activity change was 31% (inactive).

`Cc1cccc(NC(=O)c2ccc([N+](=O)[O-])o2)c1`: the activity change is -85.9% (active).

As for `Cc1ncc([N+](=O)[O-])n1CCOC(=O)c1ccc(Br)cc1`, the activity change is -80.4% (active).

As to `CCN(CC)/[N+]([O-])=N/Oc1cc(O/[N+]([O-])=N/N2CCCC2CO)c([N+](=O)[O-])cc1[N+](=O)[O-]` (centres undefined), the activity change was 9.52% (inactive).

With `COc1cc(Cl)c(C)cc1NC(=O)CSc1nnc(-c2ccco2)n1CC(C)C`, the activity change was 6.88% (inactive).

Consider `O=C1CC(c2ccccc2)CC2=C1C(c1ccco1)n1nc(C(F)(F)F)nc1N2` (centres undefined), for which the activity change was 14.6% (inactive).

In the case of `CC(C)(C)c1cc(C(=O)N/N=C/c2ccc([N+](=O)[O-])s2)n[nH]1`, the activity change is -93% (active).

`CC(Nc1nc(N2CCOCC2)nc2ccccc12)c1ccccc1` (centres undefined): the activity change was 4.71% (inactive).

For the molecule `O=C(Nc1ccc(Br)cn1)c1ccc([N+](=O)[O-])o1`, the activity change is -87.6% (active).

In the case of `C[C@H](CO)N1C[C@H](C)[C@H](CN(C)C(=O)Nc2ccc(C(F)(F)F)cc2)Oc2c(NC(=O)c3ccncc3)cccc2C1=O`, the activity change was -89.7% (active).

With `O=[N+]([O-])c1ccc(C=NN=Cc2ccc([N+](=O)[O-])cc2)cc1`, the activity change was 12.5% (inactive).

On to `CCCC1OC23CCCCC2C(C#N)(C#N)C1(C#N)C(=N)O3` (centres undefined), for which the activity change was 1.74% (inactive).
